Results filed as inconclusive are left out. Active and inactive are the calls of the source. Calls follow the shape of the dose curve; as a rule, active = well fitted curve in either direction with a large enough effect (not every such curve was filed as active); inconclusive = small, poorly fitted or top-dose-only effect, or another doubt; inactive = flat fitted curve, though single readings scatter.

The assay can be described thus: Stat Signaling Pathway (AID 446). Conditions: ME-180 (cervical carcinoma) SIE beta-lactamase reporter, IL-6 stimulated, 5 h; series mostly up to 17.2 µM. On the procedure: NCGC Assay Overview: The IL-6/STAT signaling pathway was assayed in ME-180 cervical carcinoma cells by a beta-lactamase reporter gene controlled by a STAT Inducible Element (SIE). This reporter is induced by IL-6 at 40 pM AC50 and inhibited by the pan JAK inhibitor, 2-(1,1-Dimethylethyl)-9-fluoro-3,6-dihydro-7H-benz[h]-imidaz[4,5-f]isoquinolin-7-one, at approximately 10 nM AC50. Plated cells were incubated overnight and on the following day, stimulated with 40 pM IL-6 for 5 hrs. The assay was screened at the AC50 of IL-6 activation to identify both inhibitors and activators of IL-6/STAT signaling.
NCGC Assay Protocol Summary: Cells were trypsinized, washed in assay medium (AM, OPTI MEM with 0.5% fetal bovine serum, 0.1 mM nonessential amino acids, 1 mM sodium pyruvate, 10mM HEPES pH 7.3, 100U/ml penicillin, and 100 ug/ml streptomycin) and suspended at 6 x 10e5/ml in AM. Approximately […] cells in 5 uL/well was dispensed into 1536 well plates and the cells were incubated overnight at 37 C. 23 nL of compound were delivered by a pin tool and 1 uL of IL-6 (40 pM final concentration in AM) was added. After centrifugation at 1000 rpm for less than a minute, plates were incubated at 37C for 5 hrs. One uL of detector mix (LiveBLAzerTM, Invitrogen) was added, the plates incubated at room temperature for 2.5 hrs, and fluorescence intensity at 460 and 530 nm emission was measured at 405 nm excitation by an Envision (Perkin Elmer) or Safire II (Tecan). Data were normalized by GeneData to the controls for AC90 stimulation (300 pM IL-6) and to AC90 inhibition (125 nM Jak inhibitor, 40 pM IL-6 in AM).
For the compound `O=C(Nc1cccc(F)c1)N1CCC2(CC1)CCN(C(=O)Oc1ccccc1)CC2`, the result was inactive. In the case of `C=C1[C@@H]2C[C@@]3([C@H]1O)[C@H]1C[C@@H]4[C@@]5(C)CC[C@H](O)[C@]4([C@H]1N(CC)C5)[C@H]3C[C@H]2O` it was “inactive”; in that of `COc1ccc(NC(=O)N2CCC3(CC2)CCN(C(=O)Oc2ccccc2)CC3)cc1`, “inactive”. In the case of `COc1ccc2c(c1OC)CN1CCc3cc4c(cc3[C@H]1C2)OCO4` it was “inactive”. Next, `c1csc(CN2CCC3(CCNCC3)CC2)n1`: “inactive”; `Oc1ccc2c3c1O[C@H]1[C@@H](O)CC[C@]4(O)[C@H](C2)N(CC2CCC2)CC[C@@]314`: “inactive”. For the compound `CC(C)CN1CCCC2(CCN(C(=O)Oc3ccccc3)CC2)C1`, the outcome was inactive.

`c1ccc2c(c1)[nH]c1cnccc12`: the result was inactive. In the case of `O=C(OC1CCN(CCCl)CC1)C(c1ccccc1)c1ccccc1` it was “inactive”. Next, `O=C(Nc1cccc(F)c1)N1CC2(CCNCC2)C1`: “inactive”; `O=C(c1csnn1)N1CCC2(CC1)CN(Cc1ccncc1)C2`: “inactive”; `O=C(c1ccncc1)N1CCC[C@@]2(CCN(Cc3nccs3)C2)C1`: “inactive”. In the case of `Cc1noc(C)c1C(=O)N1CCC2(CCCN(CC(C)C)C2)CC1` it was “inactive”; in that of `C/C=C1\C[N@@+]2(C)CC[C@@]34C(=C(C=O)[C@H]1C[C@H]32)Nc1ccccc14`, “inactive”. On to `C#CCN(C)[C@@H](C)Cc1ccccc1`, for which the call was inactive.

With `C[N+]1([O-])[C@@H]2CC(OC(=O)[C@@H](CO)c3ccccc3)C[C@@H]1[C@H]1O[C@H]12` (stereo not given in full), the result was inactive. In the case of `CO[C@@H](C)[C@](O)(C(=O)OCC1=CCN2CC[C@@H](O)[C@H]12)C(C)C` it was “inactive”. In the case of `CCN1C[C@]2(C)CC[C@H](OC)[C@@]34[C@@H]2[C@H](OC(C)=O)[C@]2(OCO[C@@]25C[C@@H](OC)[C@@H]2C[C@@]3(O)[C@H]5[C@@H]2OC)[C@H]14` it was “inactive”. In the case of `CC(=O)N[C@@H]1CCSC1=O` it was “inactive”. Take `CN1CCc2cc3c(cc2[C@@H]1O)OCO3`: the outcome was inactive. In the case of `O=C(Oc1ccccc1)N1CCC2(CCCN(Cc3nccs3)C2)CC1` it was “inactive”.

For the compound `CC(C)CN1CCCC2(CCN(C(=O)c3ccncc3)CC2)C1`, the outcome was inactive. Take `N#Cc1ccc(CN2CCC3(CC2)CCN(C(=O)Oc2ccccc2)CC3)cc1`: the outcome was inactive.

For `CC[C@]1(c2cccc(O)c2)CCCCN(C)C1`, the compound was classed as inactive. Next, `CC(C)[C@@]1(NC(=O)[C@@H]2C[C@H]3c4cccc5[nH]cc(c45)C[C@@H]3N(C)C2)O[C@]2(O)[C@H]3CCCN3C(=O)[C@H](Cc3ccccc3)N2C1=O`: “inactive”; `N#Cc1ccc(CN2CC[C@@]3(CCCNC3)C2)cc1`: “inactive”. In the case of `CCCN(CCC)C(=O)Cc1c(-c2ccc(Cl)cc2)nc2c(Cl)cc(Cl)cn12` it was “inactive”; in that of `COc1cc(C=C(C#N)C#N)cc(O)c1O`, “inactive”.

On to `CC[C@H](C)C(=O)O[C@@H]1[C@H](O)[C@@H]2[C@H](CN3C[C@@H](C)CC[C@@H]3[C@@]2(C)O)[C@@H]2C[C@@]34O[C@@]5(O)[C@@H](OC(=O)[C@](C)(O)CC)CC[C@@]3(C)[C@H]5[C@H](OC(C)=O)[C@@H](OC(C)=O)[C@H]4[C@]12O`, for which the compound was classed as inactive. In the case of `CC(C)NC(=O)N1CCC2(CCNCC2)CC1` it was “inactive”. In the case of `O=C1NC(=S)NC(=O)C1=Cc1cccc2cc3ccccc3cc12` it was “inactive”; in that of `CS(=N)(=O)CC[C@@H](N)C(=O)O` (stereo not given in full), “inactive”. Next, `O=C(c1ccco1)N1CCC2(CC1)CN(Cc1ccncc1)C2`: “inactive”; `CC(=O)O[C@H]1CC[C@@]2(C)C(=CC[C@@H]3[C@H]2CC[C@]2(C)C(=O)CC[C@H]32)C1`: “inactive”; `C#C[C@@]1(O)CC[C@@H]2[C@@H]3CCC4=CC(=O)CC[C@@]4(C)[C@H]3CC[C@]21C`: “inactive”. Consider `C[C@H]1[C@@H](O)[C@@H](C)/C=C\C=CCC\C=C/C=C\C=C/C=C[C@@H](O[C@H]2O[C@@H](C)[C@@H](O)[C@@H](N)[C@@H]2O)C[C@@H]2O[C@@](O)(C[C@@H](O)[C@H]2C(=O)O)C[C@@H](O)[C@@H](O)CC[C@@H](O)C[C@@H](O)C[C@@H](O)CC(=O)O[C@H]1C`, for which the compound was classed as inactive. As for `C=C[C@]12CN(C)[C@H]3C1[C@@]1(C(=O)Nc4ccccc41)[C@H]1C[C@H]2[C@H]3CO1`, the compound was classed as inactive. Next, `N#Cc1cccc(NC(=O)N2CC3(CCN(C(=O)Oc4ccccc4)CC3)C2)c1`: “inactive”; `c1ccc(N2CC3(CCNCC3)C2)cc1`: “inactive”; `O=[N+]([O-])O[C@H]1CO[C@H]2[C@H]1OC[C@@H]2O[N+](=O)[O-]`: “inactive”.

For the origin of these results see PubChem BioAssay (NCATS).
